Here are results for 20 compounds from ChEMBL document CHEMBL3988442, “University of Dundee, Small-Polar-MMV Screening Library” (2021).

The assay has as its target T1, Tyrosyl-tRNA synthetase, putative (Trypanosoma cruzi (strain CL Brener)) (UniProt Q4DSP6).
T1 sequence (whole entry): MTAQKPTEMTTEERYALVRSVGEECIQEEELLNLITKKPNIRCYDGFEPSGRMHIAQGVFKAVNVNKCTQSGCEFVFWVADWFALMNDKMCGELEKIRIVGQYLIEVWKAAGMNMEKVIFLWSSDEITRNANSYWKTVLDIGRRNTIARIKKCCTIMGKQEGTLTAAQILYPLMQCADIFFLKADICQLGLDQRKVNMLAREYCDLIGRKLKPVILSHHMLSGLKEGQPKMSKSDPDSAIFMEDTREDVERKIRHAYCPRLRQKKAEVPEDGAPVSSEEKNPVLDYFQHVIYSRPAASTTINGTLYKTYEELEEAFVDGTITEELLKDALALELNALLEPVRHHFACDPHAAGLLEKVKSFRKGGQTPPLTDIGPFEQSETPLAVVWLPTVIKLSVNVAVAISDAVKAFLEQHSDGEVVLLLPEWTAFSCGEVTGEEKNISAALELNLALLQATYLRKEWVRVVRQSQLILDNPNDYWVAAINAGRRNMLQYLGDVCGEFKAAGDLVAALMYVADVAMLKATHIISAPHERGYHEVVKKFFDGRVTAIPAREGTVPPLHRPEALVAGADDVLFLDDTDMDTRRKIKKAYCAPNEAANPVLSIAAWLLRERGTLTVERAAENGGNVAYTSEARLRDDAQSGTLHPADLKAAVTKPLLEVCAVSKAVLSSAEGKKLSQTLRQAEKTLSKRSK
As to the kind of experiment: Trypanosoma cruzi tyrosyl tRNA synthetase (TcYRS) SOP. Type of assay: functional. More on the design: scale not given: direction of the effect not stated beside the values. To be noted: 30 µM.
Consider `CC(=O)N1CCCN(Cc2csc(-c3ncccn3)n2)CC1`, for which the Percent Effect worked out at 18.2%.

Turning to `O=C(NCCc1ccn(-c2ccccc2)n1)N1CCC1`, the Percent Effect turned out to be 25.9%.

On to `O=C(NC1CC1)[C@H]1C[C@@H]2CCN(CCc3ccccc3)C[C@H]2O1`, for which the Percent Effect stood at 11.5%.

On to `CC1c2ncc(CN3CCN(C)CC3)n2CCN1CC1CC1` (stereo not given), for which the Percent Effect was determined as 17.5%.

Take `O=S(=O)(c1cccs1)N1CC[C@H](O)[C@@H]1Cc1ccncc1`: the Percent Effect came to 12.8%.

In the case of `COCc1nc2cc(NCc3ccncc3)ccc2o1`, the Percent Effect was -1.22%.

Regarding `CCn1cc(CN(C)C(=O)c2cccc(CCC(C)(C)O)c2)cn1`, the Percent Effect is 6.17%.

For the compound `COCCCNC(=O)CCn1nc(C)c2ccccc21`, the Percent Effect turned out to be 2.56%.

As for `CCc1nc(CN2CCCC(NCc3ccc(C(N)=O)cc3)C2)no1` (stereo not given), the Percent Effect is 1.27%.

Take `CCS(=O)(=O)N1CCO[C@H]2[C@H](OCCCn3cccn3)CC[C@@H]21`: the Percent Effect is 7.5%.

As for `Cc1nccn1C1CCCN(C(=O)c2ccc3c(c2)COC3)C1` (stereo not given), the Percent Effect is 13.4%.

As to `Cc1cc(C)n(-c2ccc(CNCc3ccc(OC(C)C)cc3)cn2)n1`, the Percent Effect is 19.5%.

In the case of `CCc1nc(C2CCCN2Cc2nc3ccccc3o2)no1` (stereo not given), the Percent Effect worked out at 0%.

As to `CC(C)N1CCC(Cc2cc(-c3ccccc3C(=O)O)ncn2)CC1`, the Percent Effect stood at 6.49%.

For `CC(=O)c1cccc(OCCCC(=O)NCC2CCCN2C)c1` (stereo not given), the Percent Effect worked out at 21.9%.

Regarding `CN1C(=O)C[C@@H]2[C@@H]1CCN2C(=O)c1ccc[nH]1`, the Percent Effect came to 6.17%.

For the compound `Cc1cc(C)n(-c2cncc(N3CCN(C(=O)C(C)(C)C)CC3)n2)n1`, the Percent Effect was determined as 1.22%.

As to `C1CCCN(c2nc(C3CC3)ns2)CC1`, the Percent Effect is -10%.

Turning to `Cn1cnnc1S(=O)(=O)C1CCN(S(=O)(=O)C2CC2)CC1`, the Percent Effect is 2.5%.

Take `O=C(O)c1ccc(S(=O)(=O)Nc2ccc(Cl)c(F)c2)c(F)c1`: the Percent Effect is -18.5%.
